Data reported in the supplement of paper PMC10127200.
Counter-ions that a name gives are not always drawn.

What was measured:
Assay in all cases: Euclidean distance of Cell Painting phenotypic profile (signed KS, 77 features) to DMSO centroid (dimensionless distance); 5 or 10 uM (library dependent); higher = stronger phenotypic change vs DMSO (phenoactivity)
Conditions in all cases: 48 h
786-O = tested on: 786-O
Procedure, shortened: (§1)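 Stained cells were imaged confocally at 20X with 9 fields per well, after 48 h of exposure to library compounds at 10 or 5 uM (set by library; 0.1% DMSO final). The cells were five cancer lines and a healthy fibroblast line. From the images, Harmony extracted 77 features, each expressed as a signed Kolmogorov-Smirnov statistic relative to same-plate vehicle wells. Phenoactivity is measured as Euclidean distance to the median vehicle profile, using plate-position-corrected, correlation-weighted profiles averaged across replicates at the top dose.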

A549 = tested on: A549
Procedure, shortened: as §1

DU145 = tested on: DU145
Procedure, shortened: as §1

FB = tested on: FB
Procedure, shortened: as §1

HEPG2 = tested on: HEPG2
Procedure, shortened: as §1

OVCAR4 = tested on: OVCAR4
Procedure, shortened: as §1

Structure (SMILES)	Euclidean distance (786-O)	Euclidean distance (A549)	Euclidean distance (DU145)	Euclidean distance (FB)	Euclidean distance (HEPG2)	Euclidean distance (OVCAR4)
CC(=O)OC(C)C[N+](C)(C)C (configuration not stated) [Methacholine chloride]	0.977	1.02	1.24	0.67	0.576	1.45
CC#C[C@]1(O)CC[C@H]2[C@@H]3CCC4=CC(=O)CCC4=C3[C@@H](c3ccc(N(C)C)cc3)C[C@@]21C [Mifepristone]	1.22	1.62	1.48	1.13	1.01	1.14
NCC[C@H](O)C(=O)N[C@@H]1C[C@H](N)[C@@H](O[C@H]2O[C@H](CN)[C@@H](O)[C@H](O)[C@H]2O)[C@H](O)[C@H]1O[C@H]1O[C@H](CO)[C@@H](O)[C@H](N)[C@H]1O [Amikacin disulfate]	1.64	0.597	0.666	0.868	0.695	0.989
CN1CCN(CC/C=C2/c3ccccc3Sc3ccc(S(=O)(=O)N(C)C)cc32)CC1 [Thiothixene]	2.81	2.33	2.21	2.69	3.3	2.03
O=C(CCCCCCNC(=O)c1cnc(N(c2ccccc2)c2ccccc2Cl)nc1)NO [Citarinostat (ACY-241)]	1.92	2.05	2.16	3.07	2.52	1.75
CC(C)N(CCCCOCC(=O)NS(C)(=O)=O)c1cnc(-c2ccccc2)c(-c2ccccc2)n1 [Selexipag]	0.931	1.04	0.729	1.31	0.663	1.65
OC[C@H]1O[C@@H](c2ccc(F)c(Cc3cc4ccccc4s3)c2)[C@H](O)[C@@H](O)[C@@H]1O [Ipragliflozin (ASP1941)]	0.648	0.591	0.895	0.802	0.412	0.699
CC(C)Nc1cc(-c2c[nH]c(C(=O)N[C@H](CO)c3cccc(Cl)c3)c2)c(Cl)cn1	2.42	4.11	3.64	3.51	1.79	3.1
CC[C@]12CCCN3CCc4c(n(c5ccccc45)[C@@](O)(C(=O)OC)C1)[C@@H]32 [Vincamine]	1.3	1.33	0.578	0.795	0.91	1.18
COc1cc2c(cc1-c1c(C)noc1C)ncc1[nH]c(=O)n([C@H](C)c3ccccn3)c12	2.62	2.24	1.84	3.75	1.77	2.03
CN1CC2c3ccccc3Oc3ccc(Cl)cc3C2C1 (configuration not stated) [Asenapine maleate]	1.69	0.991	2.6	1.59	1.28	1.51
CC(=O)/N=c1/sc(S(N)(=O)=O)nn1C [Methazolamide]	1.32	0.988	0.818	0.885	0.858	1.5
C[C@H]1[C@H](C)CC[C@]2(C(=O)O)CC[C@]3(C)C(=CC[C@@H]4[C@@]5(C)C[C@@H](O)[C@H](O)[C@@](C)(CO)[C@@H]5[C@H](O)C[C@]43C)[C@H]12 [Madecassic acid]	0.661	0.291	0.775	0.741	0.461	0.968
CN(C)c1cc(NC(=O)CNC(C)(C)C)c(O)c2c1C[C@H]1C[C@H]3[C@H](N(C)C)C(O)=C(C(N)=O)C(=O)[C@@]3(O)C(O)=C1C2=O [Tigecycline]	1.81	0.996	1.03	1.6	1.09	1.18
C[C@H](Oc1cc(-c2cnn(C3CCNCC3)c2)cnc1N)c1c(Cl)ccc(F)c1Cl [(S)-crizotinib]	3.79	3.26	2.55	4.85	3.67	2.78
C=CC(=O)Nc1cccc(Oc2nc(Nc3ccc(N4CCN(C)CC4)cc3)ncc2Cl)c1	2.42	2.73	2.46	4.15	2.28	3.17
Cc1ccc(S(=O)(=O)c2ccc([N+](=O)[O-])o2)cc1	6.48	1.74	3.22	5.11	1.81	6.14
O=C(O)[C@@H](S)[C@@H](S)C(=O)O [Succimer]	1.49	1.41	1.53	1.35	0.53	1.55
O=C(O)[C@]1(Cc2cccc(Nc3nccs3)n2)CC[C@@H](Oc2cccc(Cl)c2F)CC1	2.59	3.36	0.648	0.818	0.498	2.16
COc1cc(Br)c(Nc2nc(-c3c(C)nc4ncccn34)cs2)c(Br)c1	3.62	2.67	2.18	2.66	4.16	1.63
C[C@H](O)[C@H](O)[C@H]1CNc2[nH]c(N)nc(=O)c2N1 [Sapropterin Dihydrochloride]	0.821	0.501	0.871	0.819	0.542	0.643
CC(C)(F)C[C@H](N[C@@H](c1ccc(-c2ccc(S(C)(=O)=O)cc2)cc1)C(F)(F)F)C(=O)NC1(C#N)CC1 [Odanacatib (MK-0822)]	0.533	2.1	0.7	0.656	1.37	0.985
